# Hits are enriched below; roughly 2.9% of the tested compounds scored in any of these assays.
# ClpP mod: qHTS Assay for Activators of ClpP | actives 1.9% (n = 340,000) | Potency, µM (doses to about 57.5 µM), for the others: top-dose activity change, negative = active | purified B. subtilis ClpP, FRET peptide cleavage, 20 min | AID 651965, 2013; active = well fitted falling curve with a large enough effect; inconclusive = small, poorly fitted or top-dose-only effect; inactive = no such curve, though single readings can be large or run the other way; note: potency is the fitted concentration of half-maximal effect; the source files actives as falling curves though it sought activators and does not explain the sign; nearly all actives have a fitted effect of over 65% in size
#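 Purified B. subtilis ClpP, 10 microg/mL final in Tris/HCl pH8 with KCl, BSA, glycerol and Tween-20, cleaved an Abz/nitrotyrosine-quenched decapeptide. Fluorescence (ex 320, em 430) was read at 0 and 20 min at room temperature. Delta was normalized to 5.8 microM ADEP and DMSO/no-enzyme controls.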
# LDHA inh: LDHA (human) enzyme inhibition; purified LDHA, NADH/diaphorase-resazurin fluorescence; active compounds read low; actives 0.15% (n = 480,000); activity change, % (values are at about 110 or 230 µM); P00338; in the data active = activity change below about -30%; inconclusive = mostly about -25% to -30%;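 note: plate controls were DMSO wells for no effect and wells without enzyme for full effect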
#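 Human LDH5 at 2 nM final in Tris HCl pH 7.4 with 0.06 mM NADH and 0.2 mM pyruvate, reacted 5 minutes at room temperature. Remaining NADH coupled via diaphorase/resazurin; resorufin fluorescence read at 0 and 20 minutes, normalized to enzyme-free and DMSO wells.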
# GLP-1R agonist: activates the human GLP-1 receptor; P43220; HEK293 GLP-1R CRE-luciferase, luminescence, 4-6 h; cells express a hypersensitive GLP-1R form; Potency, µM (series often up to 45.6 µM), for the others: top-dose activation, actives largely listed as activators; actives 0.007% (n = 380,000); AID 624172; note: potency is the fitted concentration of half-maximal effect; % of control where 0% means no effect
# Target sequence (P43220 whole entry, looked up): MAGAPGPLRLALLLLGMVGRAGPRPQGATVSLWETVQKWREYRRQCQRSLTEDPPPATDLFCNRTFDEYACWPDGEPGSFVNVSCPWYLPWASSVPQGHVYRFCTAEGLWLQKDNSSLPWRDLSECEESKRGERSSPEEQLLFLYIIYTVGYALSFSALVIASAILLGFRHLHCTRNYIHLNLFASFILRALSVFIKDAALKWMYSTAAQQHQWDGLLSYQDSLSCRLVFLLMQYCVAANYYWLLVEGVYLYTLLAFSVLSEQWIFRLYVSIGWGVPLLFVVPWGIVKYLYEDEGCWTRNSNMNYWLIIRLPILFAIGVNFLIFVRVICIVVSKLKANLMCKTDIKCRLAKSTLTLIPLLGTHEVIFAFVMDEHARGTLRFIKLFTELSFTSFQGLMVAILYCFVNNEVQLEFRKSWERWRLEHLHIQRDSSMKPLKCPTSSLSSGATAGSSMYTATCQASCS
# HEK293 tox: cytotoxicity in counter-screen for GLP-1R inverse agonists; HEK293 cAMP-luciferase reporter cells, luminescence, 24 h; Potency, µM (titrated, usually from 38.3 µM), inactives show at the highest dose activity change, negative = inhibition, hits mostly inhibitors; actives 0.13% (n = 410,000);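 note: loss of luciferase light is scored as toxicity; potency is the fitted concentration of half-maximal effect; % is set by controls: 0 for no effect and ±100 for the full control effect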
#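 MLSMR compounds, 24 hr on cells at 37 deg C/5% CO2; luminescence after luciferase reagent (12 min RT). Inhibition counted as the undesired cytotoxic outcome.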
# GLP-1R inv ag: acts as inverse agonist at human GLP-1 receptor; HEK293 GLP-1R CRE-luciferase, luminescence, 24 h; GLP-1R form is constitutively active; Potency, µM (series often up to 38.3 µM), inactives show top-dose activity change, negative = inhibition, usual class: inhibitors; actives 1.6% (n = 410,000); note: potency is the fitted concentration of half-maximal effect; % is set by controls: 0 for no effect and ±100 for the full control effect; nearly all actives have a fitted effect of over 55% in size
#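 Using stably transfected HEK293 (constitutively active GLP-1R, cAMP-luciferase reporter), compounds were incubated 24 hr and luciferase measured by luminescence.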
# p53 reactivation: restores transcriptional activity of mutant p53; H1299 p53-A138V BP100-luciferase reporter, luminescence, 24 h; Potency, µM (highest dose often 92.2 µM), for the others: top-dose activity change, positive = activation, actives largely listed as activators; actives 0.063% (n = 320,000); AID 504706; note: potency is the fitted concentration of half-maximal effect; % of control where 0% means no effect; nearly all actives have a fitted effect of over 45% in size
#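 H1299 (p53-null), stable ts p53-A138V + BP100-Luc; 1000 cells/well, Opti-MEM/10% FBS; cpd 4 pt, 1:5; 24 h, 37 deg C, 5% CO2; detection reagent 10 min RT; luminescence.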
# Numbers without * were called inactive; i = inactive; ? = inconclusive; . = not tested or not shown; [ ] = another dose, or the depositor's remark. Unless noted, calls come from the whole dose curve; as a rule, active = well fitted curve in the direction sought with a large enough effect; inconclusive = small, poorly fitted or top-dose-only effect, or another doubt; inactive = no such curve, though single readings can be large; an effect the other way counts as inactive or inconclusive.
SMILES,ClpP mod,LDHA inh,GLP-1R agonist,HEK293 tox,GLP-1R inv ag,p53 reactivation
NCC/C=C1/c2ccccc2CSc2ccccc21,0%,-6,-2%,?,3.2µM*,-25%
CCN1CCN(c2ccc(S(=O)(=O)N3CCCCC3)cc2NC(=O)/C=C/c2ccc([N+](=O)[O-])cc2)CC1,.,-11,35%,?,?,?
O=C1C2C3C=CC(O3)C2C(=O)N1Nc1ccccc1 (centres undefined),.,-12,4%,-4%,8.9µM*,.
CCc1nc2ccc(C(=O)N3CCN(C(C)=O)CC3)cn2c1N(CC)C(C)=O,-6%,-3,13%,0%,11%,.
COc1ccc(NC(=O)CN2C(=O)NC3(CCCc4ccccc43)C2=O)c(OC)c1 (centres undefined),16µM*,-11,-2%,12%,2%,4%
COc1ccc(-c2cc3c(=O)n(CC(=O)N4CCN(C)CC4)ncn3n2)cc1,-8%,-3,5%,5%,4%,.
COc1ccccc1C(=O)Nc1ccc2c(C)cc(=O)oc2c1,-1%,0,2%,3%,30%,8%
O=C(COC(=O)/C=C/c1cccc(C(F)(F)F)c1)NC(c1ccccc1)c1ccccc1,2%,-4,-7%,-5%[1.53 µM],16%,-5%
CSc1ccc(CCNC(=O)Cn2ncn3c(cc4ccccc43)c2=O)cc1,20µM*,-4,.,6%,1%,.
Cc1ccc(S(=O)(=O)N2CCN(c3nc(C(C)C)c4c(c3C#N)CC(C)(C)OC4)CC2)cc1,14µM*,-4,-22%,3%,-3%,-1%
COc1ccc(N2CCC(CNC(=O)Nc3ccc(C)c(C)c3)C2)cc1 (centres undefined),-2%,9,-1%,3%,6.3µM*,4%
CC1(C)Cc2c(sc(NC(=O)c3ccc(S(=O)(=O)N4CCCC4)cc3)c2C#N)C(C)(C)N1,0%,-8,-4%,0%,22%,11%
CC(C)CCCCCCNC(=S)Nc1ccc(S(=O)(=O)N2CCOCC2)cc1,-3%,0,-9%,?,3.5µM*,-2%
CC1CCN(S(=O)(=O)c2ccc(NC(=O)CN3CCN(C)CC3)cc2)CC1,-1%,-41*,3%,6%,?,2%
CN(c1ccccc1)S(=O)(=O)c1cccc(C(=O)NCCc2c[nH]c3ccccc23)c1,-5%,-10,-1%,-14%,8.9µM*,.
O=C(Cc1ccc(-c2ccccc2)cc1)NC1CCCC1,.,-4,4%,-1%,-28%,-1%
COc1cccc(CNc2nc(NCc3ccccc3)nc3ccsc23)c1,-13%,0,-3%,-15%,?,.
COc1cccc(NC(=O)CSc2nnc(-c3ccoc3C)n2-c2ccccc2)c1,0%,2,4%,2%,11µM*,-5%
COc1cc2sc(-c3ccccc3OC)c(-c3ccc(OCCN4CCCCC4)cc3)c2cc1OC,?,3,1%,-29%,?,-6%
CC(C)(C)NC(=O)C(c1cccc2ccccc12)n1c(=O)c(-c2cc3ccccc3[nH]2)nc2ccccc21 (centres undefined),2%,0,.,i,6.3µM*,.
CC(=O)Nc1cccc(C(=O)N/N=C/c2ccc(C)o2)c1,.,-3,-7%,3%,4%,11%
CCCC(c1nnnn1Cc1ccc(OC)cc1)N1CCN(c2ccccc2OC)CC1 (centres undefined),-2%,-2,16%,0%,10µM*,5%
C/C=C/Cn1c(SC(C)CC)nc2c1c(=O)[nH]c(=O)n2C (centres undefined),.,-6,.,.,.,.
O=C(c1ccc2c(=O)n3c(nc2c1)CCCCC3)N1CCN(c2ccc(Cl)cc2)CC1,-1%,3,-4%,10%,7.1µM*,.
Cc1ccccc1N(C)S(=O)(=O)c1ccc2[nH]cc(C(=O)NCC3CCCO3)c(=O)c2c1 (centres undefined),32µM*,-2,0%,0%,-17%,-12%
Oc1c(Br)cc(/C=N/NC(=S)NCc2ccco2)cc1Br,.,-3,-1%,-3%,-41%,-3%

# Screening results deposited in PubChem BioAssay by National Center for Advancing Translational Sciences (NCATS).
